Data taken from the supplement of paper PMC10849652.
Targets with a hit are over-represented here; the source holds about 8,800 in all. About 0.5% of all pairs of compound and target were hits.

Tests used:
Assay in all cases: log2 fold change, soluble protein after heating vs DMSO (PISA); higher = thermal stabilisation; K562 lysate, 10 uM; active = over 0.2 and 3.5 SD of the protein, either way, in both replicates (recomputed)
erlotinib = compound: C#Cc1cccc(Nc2ncnc3cc(OCCOC)c(OCCOC)cc23)c1 [erlotinib]
Summary of the method: (§1)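 Soluble protein was defined as the supernatant remaining after 21,000xg for 90 min, following pooling of heated aliquots and adjustment to 0.5% NP-40 at 4°C. Before that, crude K562 extract at 1 mg/mL protein in PBS pH 7.4 with 1 mM MgCl2 was treated with 10 μM compound for 30 min and heated for 3 min across 48°C-58°C. Quantification used TMTpro 16plex LC-MS/MS with channel sums equalised, and values are log-two fold changes in thermal stability relative to solvent controls from duplicates.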

[1] = compound: C/C(=N\NC(=O)C1=CC(=CC=C1)S(=O)(=O)N2CCOCC2)/C3=C(C=CC(=C3)Cl)O
Summary of the method: as §1

[2] = compound: C1=CC(=CC=C1C2=NC3=C(N2)C=C(C=C3)C(=O)N)OC4=CC=C(C=C4)Cl
Summary of the method: as §1

[3] = compound: C1=CC2=C(C=CC(=C2)/C=C\3/C(=O)NC(=NCC4=CC=CS4)S3)N=C1
Summary of the method: as §1

[4] = compound: C1=CC2=NC=CN=C2C=C1/C=C/3\C(=O)NC(=O)S3
Summary of the method: as §1

[5] = compound: C1=CC=C(C=C1)C2=NC(=C(N2)C3=CC=NC=C3)C4=CC(=C(C=C4)Cl)O
Summary of the method: as §1

[6] = compound: C1=CC=C2C(=C1)C3=NNC4=CC=CC(=C43)C2=O
Summary of the method: as §1

[7] = compound: C1CCN(C1)C(=O)NC2=CC=CC(=C2)NC3=NC=C(C(=N3)NCCC4=CN=CN4)Br
Summary of the method: as §1

[8] = compound: C1CN(CCC1(CC2=CC=C(C=C2)Cl)N)C3=NC=NC4=C3C=CN4
Summary of the method: as §1

IRAK-1-4 Inhibitor I = compound: C1COCCN1CCN2C3=CC=CC=C3N=C2NC(=O)C4=CC(=CC=C4)[N+](=O)[O-] [IRAK-1-4 Inhibitor I]
Summary of the method: as §1

Measured: log2 fold change

SMG7 (UniProt Q92540)
inactive: erlotinib 0.007 | [1] -0.03 | [2] -0.022 | [3] -0.058 | [4] -0.066 | [5] -0.047 | [6] -0.032 | [7] -0.077 | [8] -0.01 | IRAK-1-4 Inhibitor I -0.011

SMG1 (UniProt Q96Q15)
inactive: erlotinib -0.004 | [1] -0.031 | [2] -0.046 | [3] 0.009 | [4] 0.029 | [5] -0.022 | [6] -0.072 | [7] -0.036 | [8] 0.024 | IRAK-1-4 Inhibitor I -0.008

STMN3 (UniProt Q9NZ72)
Chain of UniProt Q9NZ72 (Q9NZ72 whole entry, looked up): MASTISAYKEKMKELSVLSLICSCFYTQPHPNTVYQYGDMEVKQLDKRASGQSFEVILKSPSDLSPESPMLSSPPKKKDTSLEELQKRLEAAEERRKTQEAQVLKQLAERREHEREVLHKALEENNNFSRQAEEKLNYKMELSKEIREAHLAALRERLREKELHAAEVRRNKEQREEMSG
inactive: erlotinib 0.012 | [1] 0.01 | [2] -0.003 | [3] -0.122 | [4] -0.062 | [5] -0.026 | [6] 0.043 | [7] -0.097 | [8] 0.091 | IRAK-1-4 Inhibitor I -0.006

SRSF9 (UniProt Q13242)
Chain of UniProt Q13242 (Q13242 whole entry, looked up): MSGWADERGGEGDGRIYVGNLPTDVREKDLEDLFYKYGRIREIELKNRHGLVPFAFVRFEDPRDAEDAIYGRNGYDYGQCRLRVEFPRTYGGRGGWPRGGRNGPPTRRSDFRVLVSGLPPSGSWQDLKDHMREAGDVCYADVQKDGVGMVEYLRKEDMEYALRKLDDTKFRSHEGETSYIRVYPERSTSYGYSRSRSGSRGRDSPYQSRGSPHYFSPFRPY
active: [1] 0.263
inactive: erlotinib 0.027 | [2] 0.007 | [3] 0.077 | [4] 0.052 | [5] -0.01 | [6] 0.097 | [7] 0.072 | [8] 0.007 | IRAK-1-4 Inhibitor I 0.012

SLC25A38 (UniProt Q96DW6)
Chain of UniProt Q96DW6 (Q96DW6 whole entry, looked up): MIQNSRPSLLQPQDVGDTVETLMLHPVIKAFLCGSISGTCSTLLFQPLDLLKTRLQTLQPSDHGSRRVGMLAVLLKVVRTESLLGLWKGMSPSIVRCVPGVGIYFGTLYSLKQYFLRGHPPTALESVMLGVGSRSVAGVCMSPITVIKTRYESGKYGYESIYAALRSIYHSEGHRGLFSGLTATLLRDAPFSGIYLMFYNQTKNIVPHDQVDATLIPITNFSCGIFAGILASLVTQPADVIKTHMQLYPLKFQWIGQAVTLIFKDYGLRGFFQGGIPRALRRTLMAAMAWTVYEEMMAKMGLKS
inactive: erlotinib -0.077 | [1] -0.117 | [2] -0.024 | [3] -0.049 | [4] -0.086 | [5] -0.114 | [6] -0.092 | [7] -0.023 | [8] -0.07 | IRAK-1-4 Inhibitor I -0.052

SF3B6 (UniProt Q9Y3B4)
inactive: erlotinib 0.011 | [1] 0.047 | [2] 0 | [3] 0.001 | [4] 0.043 | [5] 0.034 | [6] 0.044 | [7] 0.004 | [8] -0.034 | IRAK-1-4 Inhibitor I -0.024

SLC25A44 (UniProt Q96H78)
Chain of UniProt Q96H78 (Q96H78 whole entry, looked up): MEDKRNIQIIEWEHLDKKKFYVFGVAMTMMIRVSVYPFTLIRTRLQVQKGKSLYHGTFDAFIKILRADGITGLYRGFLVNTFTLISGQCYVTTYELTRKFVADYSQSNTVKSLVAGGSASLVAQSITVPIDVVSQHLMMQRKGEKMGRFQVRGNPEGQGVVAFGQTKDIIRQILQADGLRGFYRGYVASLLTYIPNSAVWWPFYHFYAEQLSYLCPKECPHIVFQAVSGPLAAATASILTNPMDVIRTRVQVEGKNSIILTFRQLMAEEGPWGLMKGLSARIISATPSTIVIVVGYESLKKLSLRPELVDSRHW
inactive: erlotinib 0.117 | [1] -0.275 | [2] 0.055 | [3] -0.018 | [4] 0.025 | [5] -0.064 | [6] 0.145 | [7] -0.039 | [8] 0.037 | IRAK-1-4 Inhibitor I -0.053

SLC7A5 (UniProt Q01650)
inactive: erlotinib 0.001 | [1] -0.009 | [2] -0.029 | [3] -0.015 | [4] 0.02 | [5] 0.007 | [6] -0.008 | [7] 0.019 | [8] -0.006 | IRAK-1-4 Inhibitor I 0.021

SPAG5 (UniProt Q96R06)
inactive: erlotinib 0.013 | [1] 0.012 | [2] -0.054 | [3] 0.003 | [4] -0.008 | [5] 0.014 | [6] 0.018 | [7] -0.009 | [8] -0.011 | IRAK-1-4 Inhibitor I 0

SLC38A1 (UniProt Q9H2H9)
inactive: erlotinib -0.01 | [1] -0.029 | [2] 0.056 | [3] 0.007 | [4] 0.01 | [5] 0.039 | [6] -0.061 | [7] -0.027 | [8] 0.026 | IRAK-1-4 Inhibitor I 0.053

STOML2 (UniProt Q9UJZ1)
Chain of UniProt Q9UJZ1 (Q9UJZ1 whole entry, looked up): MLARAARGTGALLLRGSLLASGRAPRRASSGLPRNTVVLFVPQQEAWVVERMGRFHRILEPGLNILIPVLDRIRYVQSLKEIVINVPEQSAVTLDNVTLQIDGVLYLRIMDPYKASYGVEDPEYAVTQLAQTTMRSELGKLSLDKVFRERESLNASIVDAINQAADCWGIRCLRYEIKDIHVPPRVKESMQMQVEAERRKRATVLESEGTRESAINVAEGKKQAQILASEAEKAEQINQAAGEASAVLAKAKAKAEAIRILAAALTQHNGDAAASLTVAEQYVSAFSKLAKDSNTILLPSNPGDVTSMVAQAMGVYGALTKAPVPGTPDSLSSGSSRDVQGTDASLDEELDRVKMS
inactive: erlotinib -0.021 | [1] 0.018 | [2] 0.04 | [3] -0.049 | [4] 0.037 | [5] 0.012 | [6] -0.063 | [7] 0.023 | [8] 0.027 | IRAK-1-4 Inhibitor I 0.036

SMN1 (UniProt Q16637)
inactive: erlotinib 0.038 | [1] 0.009 | [2] 0.042 | [3] -0.075 | [4] -0.055 | [5] 0.096 | [6] -0.068 | [7] -0.046 | [8] -0.104 | IRAK-1-4 Inhibitor I 0.02

SMC1B isoform 3 (UniProt Q8NDV3)
active: [1] 0.265
inactive: erlotinib -0.002 | [2] 0.003 | [3] -0.04 | [4] -0.067 | [5] 0.02 | [6] -0.032 | [7] 0.048 | [8] 0.205 | IRAK-1-4 Inhibitor I 0.043

SMIM12 (UniProt Q96EX1)
inactive: erlotinib 0.048 | [1] -0.105 | [2] -0.024 | [3] -0.042 | [4] -0.026 | [5] 0.024 | [6] -0.009 | [7] 0.075 | [8] 0.008 | IRAK-1-4 Inhibitor I -0.009

SMTN isoform 6 (UniProt P53814)
inactive: erlotinib -0.033 | [1] 0.081 | [2] -0.01 | [3] 0.035 | [4] 0.006 | [5] 0.021 | [6] 0.005 | [7] -0.018 | [8] 0.015 | IRAK-1-4 Inhibitor I 0.058

SNRPD3 (UniProt P62318)
Chain of UniProt P62318 (P62318 whole entry, looked up): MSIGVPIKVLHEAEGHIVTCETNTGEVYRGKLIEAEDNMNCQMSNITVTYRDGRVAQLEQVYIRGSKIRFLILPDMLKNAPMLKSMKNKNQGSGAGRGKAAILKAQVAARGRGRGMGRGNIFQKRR
inactive: erlotinib 0.017 | [1] 0.021 | [2] 0.016 | [3] -0.057 | [4] 0.013 | [5] -0.013 | [6] 0.033 | [7] 0.019 | [8] 0.044 | IRAK-1-4 Inhibitor I 0.026

SMAP2 (UniProt Q8WU79)
inactive: erlotinib -0.009 | [1] -0.018 | [2] 0.073 | [3] 0 | [4] 0.023 | [5] -0.2 | [6] 0.015 | [7] 0.037 | [8] 0.023 | IRAK-1-4 Inhibitor I 0.044

SNX6, A0A0A0MRI2
inactive: erlotinib 0.012 | [1] 0.056 | [2] -0.029 | [3] 0.04 | [4] -0.028 | [5] 0.013 | [6] -0.073 | [7] 0.024 | [8] -0.047 | IRAK-1-4 Inhibitor I -0.013

SMC3 (UniProt Q9UQE7)
Chain of UniProt Q9UQE7 (Q9UQE7 whole entry, looked up): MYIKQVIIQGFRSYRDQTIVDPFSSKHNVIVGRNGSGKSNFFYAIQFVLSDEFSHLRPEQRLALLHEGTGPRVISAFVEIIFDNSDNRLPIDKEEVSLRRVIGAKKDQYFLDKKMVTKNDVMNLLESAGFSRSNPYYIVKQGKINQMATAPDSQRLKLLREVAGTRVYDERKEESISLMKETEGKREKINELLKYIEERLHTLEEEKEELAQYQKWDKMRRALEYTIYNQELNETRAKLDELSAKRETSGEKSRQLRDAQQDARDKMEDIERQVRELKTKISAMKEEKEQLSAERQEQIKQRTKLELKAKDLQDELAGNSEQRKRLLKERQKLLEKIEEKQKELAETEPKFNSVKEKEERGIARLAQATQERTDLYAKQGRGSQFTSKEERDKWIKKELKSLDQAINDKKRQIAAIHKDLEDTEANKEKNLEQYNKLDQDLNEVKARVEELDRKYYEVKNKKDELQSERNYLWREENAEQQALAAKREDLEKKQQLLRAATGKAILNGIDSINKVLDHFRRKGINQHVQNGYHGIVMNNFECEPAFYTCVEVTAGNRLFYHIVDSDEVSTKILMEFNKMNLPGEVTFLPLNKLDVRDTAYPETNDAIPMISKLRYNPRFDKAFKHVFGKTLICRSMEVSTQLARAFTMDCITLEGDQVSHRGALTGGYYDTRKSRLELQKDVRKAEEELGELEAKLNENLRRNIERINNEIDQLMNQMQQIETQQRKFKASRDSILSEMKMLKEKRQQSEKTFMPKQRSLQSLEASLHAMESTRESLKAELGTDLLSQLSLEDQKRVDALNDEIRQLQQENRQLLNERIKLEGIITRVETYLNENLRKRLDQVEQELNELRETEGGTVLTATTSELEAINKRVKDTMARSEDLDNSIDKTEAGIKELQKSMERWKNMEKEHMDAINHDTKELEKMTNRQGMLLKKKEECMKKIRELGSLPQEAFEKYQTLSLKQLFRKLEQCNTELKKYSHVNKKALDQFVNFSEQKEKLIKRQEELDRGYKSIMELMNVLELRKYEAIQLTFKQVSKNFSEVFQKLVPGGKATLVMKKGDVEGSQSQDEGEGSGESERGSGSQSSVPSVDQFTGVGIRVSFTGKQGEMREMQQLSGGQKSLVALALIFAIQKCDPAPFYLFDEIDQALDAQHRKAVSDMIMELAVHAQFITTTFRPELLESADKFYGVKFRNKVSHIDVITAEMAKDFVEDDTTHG
inactive: erlotinib -0.01 | [1] 0.018 | [2] -0.004 | [3] 0.018 | [4] -0.013 | [5] 0.002 | [6] 0.023 | [7] -0.007 | [8] -0.016 | IRAK-1-4 Inhibitor I -0.009

SLC12A6 (UniProt Q9UHW9)
inactive: erlotinib -0.014 | [1] -0.073 | [2] -0.047 | [3] 0.013 | [4] -0.006 | [5] -0.028 | [6] -0.01 | [7] -0.024 | [8] 0.068 | IRAK-1-4 Inhibitor I -0.01

STAT2 (UniProt P52630)
inactive: erlotinib -0.009 | [1] 0.033 | [2] -0.102 | [3] -0.01 | [4] 0.034 | [5] 0.003 | [6] -0.032 | [7] 0.002 | [8] 0.018 | IRAK-1-4 Inhibitor I -0.018

TANGO6 (UniProt Q9C0B7)
Chain of UniProt Q9C0B7 (Q9C0B7 whole entry, looked up): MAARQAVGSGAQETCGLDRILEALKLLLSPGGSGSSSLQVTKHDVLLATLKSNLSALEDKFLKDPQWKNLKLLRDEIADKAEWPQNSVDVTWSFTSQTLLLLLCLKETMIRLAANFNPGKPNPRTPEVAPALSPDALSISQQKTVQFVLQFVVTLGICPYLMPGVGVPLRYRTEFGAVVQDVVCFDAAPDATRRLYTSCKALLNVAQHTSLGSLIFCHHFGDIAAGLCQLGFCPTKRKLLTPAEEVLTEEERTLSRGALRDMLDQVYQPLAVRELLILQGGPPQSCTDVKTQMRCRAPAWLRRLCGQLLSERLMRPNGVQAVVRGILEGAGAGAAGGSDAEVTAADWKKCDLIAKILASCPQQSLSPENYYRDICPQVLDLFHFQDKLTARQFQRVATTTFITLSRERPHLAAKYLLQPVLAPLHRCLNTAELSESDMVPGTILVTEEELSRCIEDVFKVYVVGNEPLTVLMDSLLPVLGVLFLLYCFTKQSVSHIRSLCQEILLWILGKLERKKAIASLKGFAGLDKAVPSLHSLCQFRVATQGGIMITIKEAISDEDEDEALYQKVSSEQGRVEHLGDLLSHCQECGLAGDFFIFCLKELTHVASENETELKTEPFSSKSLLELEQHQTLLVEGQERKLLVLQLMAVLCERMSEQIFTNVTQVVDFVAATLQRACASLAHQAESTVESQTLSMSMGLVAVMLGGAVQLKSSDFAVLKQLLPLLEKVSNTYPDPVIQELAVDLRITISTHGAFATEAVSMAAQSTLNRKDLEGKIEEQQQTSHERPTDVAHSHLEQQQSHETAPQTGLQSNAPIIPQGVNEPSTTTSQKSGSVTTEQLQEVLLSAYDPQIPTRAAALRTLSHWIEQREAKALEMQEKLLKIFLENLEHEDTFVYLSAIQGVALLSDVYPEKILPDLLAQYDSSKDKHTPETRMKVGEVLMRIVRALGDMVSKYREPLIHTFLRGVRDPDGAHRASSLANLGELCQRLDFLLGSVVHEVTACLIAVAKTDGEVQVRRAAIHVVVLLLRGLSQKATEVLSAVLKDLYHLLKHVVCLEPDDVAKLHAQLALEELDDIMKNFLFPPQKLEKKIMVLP
inactive: erlotinib 0.045 | [1] -0.04 | [2] 0.012 | [3] -0.011 | [4] 0.009 | [5] -0.049 | [6] -0.048 | [7] 0.007 | [8] 0.023 | IRAK-1-4 Inhibitor I 0.048

SFN (UniProt P31947)
Chain of UniProt P31947 (P31947 whole entry, looked up): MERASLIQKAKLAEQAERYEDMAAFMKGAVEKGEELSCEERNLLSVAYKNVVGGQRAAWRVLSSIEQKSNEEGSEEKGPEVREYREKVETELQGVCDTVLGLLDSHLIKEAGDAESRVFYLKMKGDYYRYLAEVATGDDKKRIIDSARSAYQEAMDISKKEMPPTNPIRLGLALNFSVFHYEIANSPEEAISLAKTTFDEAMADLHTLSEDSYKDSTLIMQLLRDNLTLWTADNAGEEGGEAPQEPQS
inactive: erlotinib 0.013 | [1] -0.239 | [2] -0.006 | [3] -0.053 | [4] -0.002 | [5] -0.004 | [6] 0.025 | [7] 0.012 | [8] -0.064 | IRAK-1-4 Inhibitor I -0.03

STK24 (UniProt B4DR80)
inactive: erlotinib 0.019 | [1] 0.02 | [2] 0.018 | [3] -0.04 | [4] -0.003 | [5] -0.004 | [6] 0.198 | [7] 0.045 | [8] 0.013 | IRAK-1-4 Inhibitor I -0.007

SQLE (UniProt Q14534)
inactive: erlotinib -0.025 | [1] 0.056 | [2] 0.019 | [3] -0.03 | [4] -0.028 | [5] 0.007 | [6] 0.074 | [7] -0.019 | [8] -0.084 | IRAK-1-4 Inhibitor I 0.023

SNCA (UniProt P37840)
inactive: erlotinib -0.265 | [1] -0.037 | [2] 0.098 | [3] 0.025 | [4] -0.147 | [5] -0.02 | [6] 0.044 | [7] -0.056 | [8] -0.085 | IRAK-1-4 Inhibitor I 0.019

SMAD9 (UniProt O15198)
inactive: erlotinib 0.005 | [1] 0.048 | [2] -0.037 | [3] 0.007 | [4] 0.018 | [5] 0.053 | [6] 0.017 | [7] -0.048 | [8] -0.059 | IRAK-1-4 Inhibitor I 0

SH3GL3 isoform 3 (UniProt Q99963)
inactive: erlotinib -0.023 | [1] -0.014 | [2] -0.002 | [3] -0.054 | [4] -0.053 | [5] -0.108 | [6] -0.133 | [7] 0.054 | [8] -0.06 | IRAK-1-4 Inhibitor I -0.124

SLC29A2 (UniProt Q14542)
Chain of UniProt Q14542 (Q14542 whole entry, looked up): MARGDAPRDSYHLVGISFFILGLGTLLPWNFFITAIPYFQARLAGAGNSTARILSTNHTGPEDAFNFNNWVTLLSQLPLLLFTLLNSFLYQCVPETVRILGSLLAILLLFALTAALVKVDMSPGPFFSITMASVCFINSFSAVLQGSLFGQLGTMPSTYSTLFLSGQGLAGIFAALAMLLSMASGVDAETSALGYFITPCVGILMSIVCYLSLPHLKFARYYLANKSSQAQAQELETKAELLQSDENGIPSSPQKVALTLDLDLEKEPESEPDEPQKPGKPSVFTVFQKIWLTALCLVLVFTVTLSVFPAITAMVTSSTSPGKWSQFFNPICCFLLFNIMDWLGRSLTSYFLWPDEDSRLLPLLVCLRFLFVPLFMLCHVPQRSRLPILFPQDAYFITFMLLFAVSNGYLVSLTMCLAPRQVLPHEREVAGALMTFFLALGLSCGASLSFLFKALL
inactive: erlotinib -0.147 | [1] 0.016 | [2] -0.04 | [3] 0.013 | [4] -0.028 | [5] -0.033 | [6] 0.018 | [7] 0.018 | [8] 0.085 | IRAK-1-4 Inhibitor I 0.102

SNUPN (UniProt O95149)
Chain of UniProt O95149 (O95149 whole entry, looked up): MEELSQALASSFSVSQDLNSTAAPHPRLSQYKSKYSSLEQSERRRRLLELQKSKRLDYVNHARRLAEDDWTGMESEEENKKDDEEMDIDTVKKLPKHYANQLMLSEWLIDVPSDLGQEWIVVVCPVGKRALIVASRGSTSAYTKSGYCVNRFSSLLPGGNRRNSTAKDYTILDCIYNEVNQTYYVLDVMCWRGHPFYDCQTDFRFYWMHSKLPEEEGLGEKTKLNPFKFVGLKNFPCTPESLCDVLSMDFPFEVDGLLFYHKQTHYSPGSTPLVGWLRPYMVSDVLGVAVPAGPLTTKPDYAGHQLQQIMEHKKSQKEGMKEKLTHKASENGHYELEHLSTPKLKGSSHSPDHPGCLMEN
inactive: erlotinib -0.048 | [1] -0.116 | [2] 0.3 | [3] 0.024 | [4] 0.035 | [5] 0.069 | [6] 0.009 | [7] 0.02 | [8] -0.039 | IRAK-1-4 Inhibitor I -0.001
